Screening results (PubChem BioAssay)
GSH fluor: compound fluoresces at 488/530 nm on GSH beads | GSH beads flow cytometry, compound fluorescence 488/530 nm; active compounds read high | fluorescence (KMESF) at 10 µM | hit rate 0.25% among 190,000 | AID 1776; in the data active = fluorescence above about 89;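 note: glutathione beads carrying GST-tagged Bcl family fusion proteins plus one bare bead set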
RGS4-Gao reg: modulates binding of RGS4 to human Galphao. AID 1415. Multiplexed bead flow cytometry; actives lie on both sides. P09471. hit rate 0.33% among 220,000. binding response (% of control), % at 10 µM; in the data active = binding response below about 49% or above about 150%; inactive = in between;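 note: fluorescent Galphao activated with aluminum fluoride binding bead-coupled RGS4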
Target sequence (P09471 whole entry, looked up): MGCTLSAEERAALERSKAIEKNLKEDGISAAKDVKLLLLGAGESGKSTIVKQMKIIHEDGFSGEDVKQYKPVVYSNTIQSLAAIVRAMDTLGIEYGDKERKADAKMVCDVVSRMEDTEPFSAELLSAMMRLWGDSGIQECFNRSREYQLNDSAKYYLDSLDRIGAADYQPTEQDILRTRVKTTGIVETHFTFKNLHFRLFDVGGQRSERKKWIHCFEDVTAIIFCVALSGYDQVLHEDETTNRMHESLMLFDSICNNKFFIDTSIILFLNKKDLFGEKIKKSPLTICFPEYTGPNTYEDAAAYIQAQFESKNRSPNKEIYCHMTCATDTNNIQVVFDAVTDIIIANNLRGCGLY
RGS7-Gao: human RGS7-Galphao interaction regulation; P09471; Multiplexed bead flow cytometry, RGS7-Galphao binding; actives lie on both sides; binding response (% of control), % at 10 µM; hit rate 0.35% among 220,000; AID 1439; in the data active = binding response below about 49% or above about 150%; inconclusive = no clear call, values can overlap the other calls; inactive = in between;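 note: fluorescent Galphao held in activated GDP-AlF4 state binding bead-coupled RGS7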
RGS16-Gao HTS: RGS16-Galphao interaction regulator (human). O15492+P09471. binding response (% of control), % at 10 µM. bead-based flow cytometry RGS16-Galphao binding, fluorescence; actives lie on both sides. hit rate 0.38% among 220,000;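 note: Galphao activated by GDP with aluminum fluoride before binding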
Target sequence (O15492 whole entry, looked up): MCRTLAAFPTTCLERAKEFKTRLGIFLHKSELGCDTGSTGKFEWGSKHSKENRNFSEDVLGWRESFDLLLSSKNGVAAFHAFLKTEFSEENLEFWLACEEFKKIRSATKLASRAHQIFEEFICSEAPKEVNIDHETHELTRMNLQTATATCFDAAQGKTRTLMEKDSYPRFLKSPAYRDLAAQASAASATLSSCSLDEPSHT
Target sequence (P09471 whole entry, looked up): as the sequence (P09471 whole entry, looked up) above
RGS8-Gao: human RGS8-Galphao interaction regulation | P09471 | multiplexed bead flow cytometry, RGS8-Galphao binding; actives lie on both sides | response (percent of control binding), % at 10 µM | hit rate 0.34% among 220,000; in the data active = response below about 60% or above about 140%; inactive = in between;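 note: Galphao activated as the GDP aluminium fluoride complex binding bead-coupled RGS8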
Avidin bead fluor: compound fluoresces at 488/530 nm on avidin beads. compound fluorescence 488/530 nm, flow cytometry; active compounds read high. fluorescence (KMESF) at 10 µM. hit rate 0.38% among 220,000. AID 1775; in the data active = fluorescence above about 47
RGS4-Gao HTS: modulates binding between human RGS4 and Galphao; RGS4–Galpha-o binding response, % at 10 µM; multiplexed bead flow cytometry, RGS–Galpha-o binding; hit rate 99% among 1,600; shares compounds with RGS16-Gao HTS;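 note: fluorescently labeled Galpha-o bound to GDP with aluminium fluoride binding biotinylated RGS beads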
Biotin-avidin: counter-screen: compounds disrupting biotin binding to avidin beads. shares compounds with RGS16-Gao HTS. streptavidin beads, fluorescein-biotin binding, flow cytometry. inhibition, % at 10 µM. 1,700 tested, under 10 active. AID 1783;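 active = inhibition above 50%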;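 note: median green fluorescence of gated singlet beads compared with DMSO control wells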
RGS8-Gao confirm: confirmation of regulators of human RGS8-Galphao interaction; shares compounds with RGS16-Gao HTS; bead-based flow cytometry RGS8-Galphao binding, fluorescence; actives lie on both sides; binding response (% of control), % at 10 µM; hit rate 3% among 1,700; AID 1836; in the data active = binding response below about 72% or above about 130%; inactive = in between;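 note: Galphao activated as GDP AlF4 complex before binding bead RGS8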
RGS7-Gao confirm: confirmation of regulators of human RGS7-Galphao interaction; shares compounds with RGS16-Gao HTS; bead-based flow cytometry RGS7-Galphao binding; actives lie on both sides; response (percent of control binding), % at 10 µM; hit rate 7.8% among 1,700; in the data active = response below about 75% or above about 130%; inactive = in between;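 note: fluorescent Galphao activated with GDP and aluminum fluoride binding bead-coupled RGS7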
RGS16-Gao single: RGS16-Galphao interaction regulation, single point confirmation | bead-based flow cytometry, RGS16-Galphao binding; actives lie on both sides | AID 1838 | hit rate 4% among 1,700 | response (% of control binding), % at 10 µM | shares compounds with RGS16-Gao HTS; in the data active = response below about 74% or above about 130%; inactive = in between;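 note: Galphao activated as the GDP aluminium fluoride complex binding bead-coupled RGS16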
RGS4-Gao single: confirmation of regulators of human RGS4-Galphao interaction | binding response (% of control), % at 10 µM | shares compounds with RGS16-Gao HTS | RGS4-Galphao binding, multiplexed bead flow cytometry; actives lie on both sides | hit rate 4% among 1,700 | AID 1840; in the data active = binding response below about 74% or above about 130%; inactive = in between
RGS19-Gao conf: confirmation of regulators of human RGS19-Galphao interaction | AID 1841 | response (percent of control binding), % at 10 µM | hit rate 5% among 1,700 | bead-based flow cytometry RGS19-Galphao binding; actives lie on both sides | shares compounds with RGS16-Gao HTS; in the data active = response below about 50% or above about 160%; inactive = in between
Hits are given with their value; – = inactive; ? = inconclusive; · = not tested or not shown; + = active, no number; [ ] = remark or other dose. Compounds with a hit are over-represented: about 1.2% of the library has one in this group of screens. Unless noted, the rule behind the calls is not given here.

SMILES	GSH fluor	RGS4-Gao reg	RGS7-Gao	RGS16-Gao HTS	RGS8-Gao	Avidin bead fluor	Biotin-avidin	RGS8-Gao confirm	RGS7-Gao confirm	RGS16-Gao single	RGS4-Gao single	RGS19-Gao conf	others
Cc1cccc(-c2nnc3sc(-c4ccccc4)nn23)c1	–	·	·	·	·	·	–	–	–	–	–	–
Nc1ccc2nc(-c3ccc(N)c(Cl)c3)[nH]c2c1	–	–	–	–	–	–	·	·	·	·	·	·
Cc1ccc(-c2nn[nH]n2)cc1	–	·	·	·	·	·	–	–	–	–	–	–
COC(=O)COc1cccc(/C=N/NC(=O)CCSc2ccccc2)c1	–	–	–	–	–	–	·	·	·	·	·	·
COC1=C/C(=C/c2c(N)n3cc(C)sc3nc2=O)C=CC1=O	–	–	–	–	–	–	·	·	·	·	·	·
CCOC(=O)/C(C(=O)Nc1ccccc1Cl)=C1/NC(C)(C)Cc2ccccc21	–	·	·	·	·	·	–	–	73	–	–	–
COCCN1Cc2cccc(C(=O)NCc3ccc4c(c3)OCO4)c2C1=O	–	–	–	20	–	–	–	–	–	–	–	–	RGS4-Gao HTS=89
NC[C@@]12CCCC1C1CCC2C1 (stereo not given in full)	–	·	·	·	·	·	–	–	–	–	–	–
CCN(Cc1ccncc1)C(=O)CSc1ccc2ccccc2c1	–	–	?	–	–	–	·	·	·	·	·	·
CCOc1ccc(-n2c(=O)c3c(C)c(C(=O)N(C)C)sc3n(CC(=O)Nc3ccccc3F)c2=O)cc1	–	–	–	–	–	–	·	·	·	·	·	·
COc1ccc([N+](=O)[O-])cc1NC(=O)/C=C/C(=O)O	–	–	–	13	–	–	–	–	–	–	–	–	RGS4-Gao HTS=91
COc1ccccc1N(C)S(=O)(=O)c1ccc(C(=O)OCC(=O)NCc2ccco2)cc1	–	–	–	–	–	–	·	·	·	·	·	·
Cc1ccc(NS(=O)(=O)c2ccc(C(=O)N3CCCN(C)CC3)cc2)cc1	–	–	–	–	–	–	·	·	·	·	·	·
O=C(C[n+]1cccc(CNC(=O)c2ccc(OC(F)F)cc2)c1)Nc1cccc(C(F)(F)F)c1	–	–	–	–	–	–	·	·	·	·	·	·
COc1ccc(/C=C(/C(=O)c2ccc(Cl)cc2Cl)n2cncn2)cc1	–	–	–	–	–	–	·	·	·	·	·	·
CC1CCc2nc(NC(=O)CCSc3ccccc3)sc2C1 (stereo not given)	–	–	–	20	–	–	–	–	–	–	–	–	RGS4-Gao HTS=79
Cc1ccc(/C=N/N=C2/NC(=O)CS2)o1	–	–	–	–	–	–	·	·	·	·	·	·
O=C(O)c1cc(S(=O)(=O)N2CCOCC2)ccc1N1CCCCC1	–	–	–	–	–	–	·	·	·	·	·	·
COc1nc(N)nc(N2CCOCC2)n1	–	–	–	–	–	–	·	·	·	·	·	·
Cc1ccc(C)c(Sc2ccc(NC(=O)CCl)cc2)c1	–	–	–	299[activator]	–	–	·	·	·	·	·	·	RGS4-Gao HTS=115
CCc1nnc(NC(=O)CCc2ccc(C)o2)s1	–	169.8[activator]	158.4[activator]	–	151.1[activator]	–	–	–	–	–	–	–
CCOC(=O)c1c(C)[nH]c(C(=O)Cn2nnc(-c3ccccc3Cl)n2)c1C	–	–	–	–	–	–	·	·	·	·	·	·
C=C(C)CC(NCCc1ccccc1)c1ccco1 (stereo not given)	–	156[activator]	–	–	–	–	–	–	–	–	–	–
CCCC(=O)OC(C(=O)Nc1cc(C(F)(F)F)ccc1Cl)c1ccccc1 (stereo not given)	–	–	–	241[activator]	–	–	–	–	–	–	–	–	RGS4-Gao HTS=107
COc1cccc(C(=O)OCC(=O)NC(=O)NC2CCCC2)c1O	–	–	–	–	–	–	·	·	·	·	·	·
SMILES	GSH fluor	RGS4-Gao reg	RGS7-Gao	RGS16-Gao HTS	RGS8-Gao	Avidin bead fluor	Biotin-avidin	RGS8-Gao confirm	RGS7-Gao confirm	RGS16-Gao single	RGS4-Gao single	RGS19-Gao conf	others
Cc1nc2ccccc2c(=O)n1/N=C/c1ccncc1	–	–	–	·	·	·	–	–	–	–	–	–
C=CCn1c(CCNC(=O)c2ccccc2F)nnc1SCc1nc2ccccc2c(=O)[nH]1	–	–	–	–	–	–	·	·	·	·	·	·
CCOC(=O)CSc1nc2ccccc2c(=O)n1CC1COc2ccccc2O1 (stereo not given)	–	-25.9	-13.9	–	0.8	–	–	–	130.4[activator]	–	–	–
COc1ccccc1N1CCN(C(=O)CSc2nc(-c3ccccc3)cc(=O)[nH]2)CC1	–	–	–	–	–	–	·	·	·	·	·	·
CC(=O)Nc1ccccc1NS(=O)(=O)c1ccccc1[N+](=O)[O-]	–	158.2[activator]	401.2[activator]	–	–	204	–	–	–	–	–	–
COC(=O)c1ccc(Cn2cc(Cl)cn2)cc1	–	–	–	–	–	–	·	·	·	·	·	·
C=CCN1C(=O)C2(NC(=O)c3ccccc3N2)c2ccccc21 (stereo not given)	–	–	270[activator]	–	–	164	–	–	–	–	–	–	RGS4-Gao HTS=123
NC(=O)N/N=C/c1cccc(C(F)(F)F)c1	·	–	?	–	–	–	·	·	·	·	·	·
CC1CCN(CCCn2c(SCC(=O)Nc3ccccc3Cl)nc3ccccc3c2=O)CC1	–	–	–	–	145[activator]	–	–	–	–	–	–	–	RGS4-Gao HTS=119
O=C(CSc1nc(Cc2ccccc2)nc2ccccc12)c1ccc2c(c1)OCCO2	–	–	–	–	–	–	·	·	·	·	·	·
NC(Cc1cccc2nsnc12)C(=O)O (stereo not given)	–	–	–	–	–	–	·	·	·	·	·	·
Cc1csc2ncc(C(=O)Nc3ccccc3Cl)c(=O)n12	–	–	–	–	–	–	·	·	·	·	·	·
S=C(NCc1ccco1)N1CCN(C(c2ccccc2)c2ccccc2)CC1	–	–	–	–	–	–	·	·	·	·	·	·
Cc1ccc(NC(=O)CSc2nc3ccccc3c(=O)n2CCCN2CCCCC2)cc1Cl	–	–	–	–	149[activator]	–	–	–	61	–	71	–	RGS4-Gao HTS=115
COc1ccc(C(C)(C)C)cc1NC(=O)CNc1cccc2ccccc12	–	–	–	–	–	–	·	·	·	·	·	·
Cc1ccc(-c2nn3c(C)nnc3c3ccccc23)cc1S(=O)(=O)NCCO	–	–	172[activator]	–	–	73	–	–	–	–	–	–	RGS4-Gao HTS=115
